The campaign covered roughly 5,500 compounds. About 2,000 (36%) were called active. Roughly 18% stayed inconclusive and do not appear here. No stated cut-off is given here; in the data, active means normalized growth mostly below about 0.91 (no sharp cut-off); inconclusive means no clear call, values can overlap the other calls; inactive means mostly above about 0.92. The list shows a part of the results.
Experiment: chemical genetic growth profiling, strain panel (AID 1159580);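 further: tested at 20 µM; growth read once vehicle control cultures reached saturation at 30 °C; 1 = growth at the plate median or of vehicle wells; lower values mean less growth of the strain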
Conditions: S. cerevisiae deletion strains, growth OD
[1] = locus YAR019C, strain CDC15, active compounds read low
[2] = locus YBL105C, strain PKC1, active compounds read low
[3] = locus YBR135W, strain CKS1, active compounds read low
[4] = locus YBR136W, strain MEC1, active compounds read low
[5] = locus YBR160W, strain CDC28, active compounds read low
[6] = locus YDL017W, strain CDC7, active compounds read low
[7] = locus YDL028C, strain MPS1, active compounds read low
[8] = locus YDL101C, strain DUN1, active compounds read low
[9] = locus YDL108W, strain KIN28, active compounds read low
[10] = locus YDL132W, strain cdc53, active compounds read low
[11] = locus YDL214C, strain PRR2, active compounds read low
[12] = locus YDR052C, strain DBF4, active compounds read low
[13] = locus YDR054C, strain cdc34, active compounds read low
[14] = locus YDR226W, strain ADK1, active compounds read low
[15] = locus YDR477W, strain SNF1, active compounds read low
[16] = locus YER123W, strain YCK3, active compounds read low
[17] = locus YER133W, strain GLC7, active compounds read low
[18] = locus YFL009W, strain cdc4, active compounds read low
[19] = locus YFL029C, strain CAK1, active compounds read low
[20] = locus YFR003C, strain YPI1, active compounds read low
[21] = locus YFR019W, strain FAB1, active compounds read low
[22] = locus YFR028C, strain CDC14, active compounds read low
[23] = locus YGR040W, strain KSS1, active compounds read low
[24] = locus YGR052W, strain FMP48, active compounds read low
[25] = locus YGR092W, strain DBF2, active compounds read low
[26] = locus YHR030C, strain SLT2, active compounds read low
[27] = locus YHR079C, strain IRE1, active compounds read low
[28] = locus YHR082C, strain KSP1, active compounds read low
[29] = locus YHR205W, strain SCH9, active compounds read low
[30] = locus YIL147C, strain SLN1, active compounds read low
[31] = locus YJL095W, strain BCK1, active compounds read low
[32] = locus YJL128C, strain PBS2, active compounds read low
[33] = locus YJL157C, strain FAR1, active compounds read low
[34] = locus YJR016C, strain ILV3, active compounds read low
[35] = locus YJR066W, strain TOR1 (second series), active compounds read low
[36] = locus YJR066W, strain TOR1, active compounds read low
[37] = locus YKL048C, strain ELM1, active compounds read low
[38] = locus YKL067W, strain YNK1, active compounds read low
[39] = locus YKL101W, strain HSL1, active compounds read low
[40] = locus YKL193C, strain SDS22, active compounds read low
[41] = locus YKL203C, strain TOR2, active compounds read low
[42] = locus YLR113W, strain HOG1, active compounds read low
[43] = locus YLR133W, strain CKI1, active compounds read low
[44] = locus YLR403W, strain SFP1, active compounds read low
[45] = locus YML070W, strain DAK1, active compounds read low
[46] = locus YMR001C, strain CDC5, active compounds read low
[47] = locus YMR205C, strain PFK2 (second series), active compounds read low
[48] = locus YMR277W, strain FCP1, active compounds read low
[49] = locus YNL006W, strain LST8, active compounds read low
[50] = locus YNL020C, strain ARK1, active compounds read low
[51] = locus YNL161W, strain CBK1, active compounds read low
[52] = locus YNL183C, strain NPR1, active compounds read low
[53] = locus YNL207W, strain RIO2, active compounds read low
[54] = locus YNL222W, strain SSU72, active compounds read low
[55] = locus YNL307C, strain MCK1 (second series), active compounds read low
[56] = locus YOL078W, strain AVO1, active compounds read low
[57] = locus YOL136C, strain PFK27, active compounds read low
[58] = locus YOR061W, strain CKA2, active compounds read low
[59] = locus YOR119C, strain RIO1, active compounds read low
[60] = locus YOR231W, strain MKK1, active compounds read low
[61] = locus YOR329C, strain SCD5, active compounds read low
[62] = locus YPL031C, strain PHO85, active compounds read low
[63] = locus YPL153C, strain RAD53, active compounds read low
[64] = locus YPL204W, strain HRR25, active compounds read low
[65] = locus YPL209C, strain IPL1, active compounds read low
[66] = locus YPL256C, strain CLN2, active compounds read low
[67] = locus YPR025C, strain CCL1, active compounds read low
[68] = locus YPR106W, strain ISR1, active compounds read low
[69] = locus YPR111W, strain DBF20, active compounds read low
[70] = strain NNK1, active compounds read low
[71] = strain TSCII, active compounds read low

Measured: normalized growth

Cc1onc(-c2c(Cl)cccc2Cl)c1C(=O)O/N=C(/N)Cc1ccc(C(C)(C)C)cc1
active: [26] 1.22 [resistant]
inactive: [1] 0.991 | [2] 0.986 | [3] 0.988 | [4] 0.995 | [5] 0.983 | [6] 0.988 | [7] 0.993 | [8] 0.986 | [9] 0.989 | [10] 0.983 | [11] 0.982 | [12] 0.987 | [13] 0.989 | [14] 0.993 | [15] 1 | [16] 0.998 | [17] 0.999 | [18] 0.987 | [19] 0.986 | [20] 0.996 | [21] 0.995 | [22] 0.989 | [23] 0.999 | [24] 1.15 | [25] 0.983 | [27] 1.12 | [28] 1.16 | [29] 0.993 | [30] 0.987 | [31] 1.15 | [32] 0.953 | [33] 0.991 | [34] 0.992 | [35] 0.986 | [36] 1.17 | [37] 0.999 | [38] 1 | [39] 0.998 | [40] 0.989 | [41] 1.06 | [42] 1.08 | [43] 0.991 | [44] 0.994 | [45] 0.99 | [46] 0.989 | [47] 1 | [48] 0.994 | [49] 0.994 | [50] 1.01 | [51] 0.995 | [52] 1.14 | [53] 0.992 | [54] 0.987 | [55] 0.995 | [56] 0.985 | [57] 1.02 | [58] 1.01 | [59] 1.05 | [60] 1.08 | [61] 0.997 | [62] 1.02 | [63] 1 | [64] 1.02 | [65] 1 | [66] 1.1 | [67] 0.986 | [68] 0.994 | [69] 0.988 | [70] 0.997 | [71] 0.99

Cc1onc(-c2c(F)cccc2Cl)c1/C(N)=N\OC(=O)c1ccc(C(C)(C)C)cc1
active: [26] 1.17 [resistant]
inactive: [1] 0.989 | [2] 0.998 | [3] 0.985 | [4] 0.986 | [5] 0.989 | [6] 0.993 | [7] 0.985 | [8] 0.98 | [9] 0.978 | [10] 0.989 | [11] 0.971 | [12] 0.994 | [13] 1 | [14] 0.989 | [15] 0.976 | [16] 0.948 | [17] 0.967 | [18] 0.987 | [19] 1 | [20] 0.997 | [21] 0.982 | [22] 0.984 | [23] 0.975 | [24] 1.1 | [25] 1 | [27] 1.08 | [28] 1.11 | [29] 0.986 | [30] 0.981 | [31] 1.11 | [32] 0.957 | [33] 0.963 | [34] 0.982 | [35] 0.932 | [36] 1.12 | [37] 0.983 | [38] 0.994 | [39] 0.972 | [40] 0.991 | [41] 1.05 | [42] 1 | [43] 0.988 | [44] 0.968 | [45] 0.966 | [46] 0.987 | [47] 0.987 | [48] 0.992 | [49] 0.988 | [50] 0.978 | [51] 0.991 | [52] 1.11 | [53] 0.99 | [54] 0.99 | [55] 0.998 | [56] 0.982 | [57] 0.956 | [58] 0.967 | [59] 1.02 | [60] 1.05 | [61] 0.996 | [62] 0.991 | [63] 0.973 | [64] 0.979 | [65] 0.993 | [66] 1.05 | [67] 0.99 | [68] 0.988 | [69] 0.986 | [70] 0.99 | [71] 0.99

COc1c(Br)cc(/C(N)=N\OC(=O)c2c(-c3c(Cl)cccc3Cl)noc2C)cc1Br
inactive: locus YAL013W, strain DEP1, active compounds read low 1.03 | locus YBR229C, strain ROT2, active compounds read low 1.01 | [8] 1 | locus YDR150W, strain NUM1, active compounds read low 1.02 | locus YEL061C, strain CIN8, active compounds read low 0.983 | locus YGR078C, strain PAC10, active compounds read low 1.02 | [26] 1.08 | locus YHR087W, strain rtc3, active compounds read low 1.02 | locus YJR043C, strain POL32, active compounds read low 1.01 | locus YJR075W, strain HOC1, active compounds read low 1.01 | locus YKL190W, strain CNB1, active compounds read low 1.01 | locus YLR039C, strain RIC1, active compounds read low 1.09 | locus YLR058C, strain SHM2 (second series), active compounds read low 1.01 | locus YLR085C, strain ARP6, active compounds read low 1.13 | locus YLR262C, strain YPT6, active compounds read low 1.04 | locus YML094W, strain GIM5, active compounds read low 1.04 | locus YMR219W, strain ESC1, active compounds read low 1.01 | locus YMR263W, strain SAP30, active compounds read low 1 | locus YMR307W, strain GAS1, active compounds read low 1.05 | locus YNL153C, strain GIM3, active compounds read low 0.998 | locus YNL298W, strain CLA4 (second series), active compounds read low 1.05 | locus YNL322C, strain KRE1, active compounds read low 1.01 | locus YNR030W, strain Alg12, active compounds read low 1.03 | locus YPL055C, strain LGE1, active compounds read low 1.07 | locus YPL241C, strain CIN2, active compounds read low 0.98 | locus YPR135W, strain CTF4, active compounds read low 1.17
